Data taken from PubChem BioAssay (NCI).
About 83,000 compounds went through this panel and 20% of them were active in at least one assay; those are over-represented in the sample as a whole.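 Activity criterion: percent growth below 10, measured after cells in 96-well plates were exposed to a single compound concentration for 48 hours.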 Values without a mark were called inactive. Active and inactive are the calls of the source.

Tests used:
Assay in all cases: NCI-60 one-dose screen, 48 h (100 = growth as untreated, 0 = no growth, -100 = all killed)
Conditions in all cases: 10 µM unless noted
HCT-15 colon = test system: HCT-15 colon
HT29 colon = test system: HT29 colon
SNB-75 CNS = test system: SNB-75 CNS
SNB-19 CNS = test system: SNB-19 CNS
U251 CNS = test system: U251 CNS
PC-3 prostate = test system: PC-3 prostate
SK-MEL-5 melanoma = test system: SK-MEL-5 melanoma
UACC-62 melanoma = test system: UACC-62 melanoma
LOX IMVI melanoma = test system: LOX IMVI melanoma
SK-MEL-28 melanoma = test system: SK-MEL-28 melanoma
SK-MEL-2 melanoma = test system: SK-MEL-2 melanoma
EKVX NSCLC = test system: EKVX NSCLC
SN12C renal = test system: SN12C renal
UO-31 renal = test system: UO-31 renal
TK-10 renal = test system: TK-10 renal
ACHN renal = test system: ACHN renal
CAKI-1 renal = test system: CAKI-1 renal
CCRF-CEM leukemia = test system: CCRF-CEM leukemia
MOLT-4 leukemia = test system: MOLT-4 leukemia

| SMILES | growth (HCT-15 colon) | growth (HT29 colon) | growth (SNB-75 CNS) | growth (SNB-19 CNS) [%] | growth (U251 CNS) | growth (PC-3 prostate) | growth (SK-MEL-5 melanoma) | growth (UACC-62 melanoma) | growth (LOX IMVI melanoma) | growth (SK-MEL-28 melanoma) | growth (SK-MEL-2 melanoma) | growth (EKVX NSCLC) | growth (SN12C renal) | growth (UO-31 renal) | growth (TK-10 renal) | growth (ACHN renal) | growth (CAKI-1 renal) | growth (CCRF-CEM leukemia) | growth (MOLT-4 leukemia) |
| --- | --- | --- | --- | --- | --- | --- | --- | --- | --- | --- | --- | --- | --- | --- | --- | --- | --- | --- | --- |
| O=C(Nc1cccc(C2=NCCN2)c1)c1ccc(OCCCOc2ccc(C(=O)Nc3cccc(C4=NCCN4)c3)cc2)cc1 | 90.7% | 12.9% | -1.39% (active) | 14.9 | 24.8% | 29.8% | 2.98% (active) | -10.5% (active) | -33.4% (active) | -67.4% (active) | -47.3% (active) | 69.4% | 23.6% | 85.7% | 81.5% | 75.3% | 65.1% | 33.5% | 25.4% |
| CCOC(=O)c1c(O)cc(-c2ccccc2)cc1-c1sc(N(C)Cc2ccccc2)nc1Cl | 101% | 110% | 89.9% | 101 | 98% | 97% | 101% | 92.6% | 97% | 101% | 101% | 101% | 97.3% | 96.8% | 108% | 97.2% | 87.9% | 96.3% | 94.4% |
| COc1ccc(C(=O)c2cc(C)c(OC)c(C)c2)c(OC)c1O | 8.64% (active) | 26.6% | 57.8% | 22.2 | 14.5% | 19.5% | -34.5% (active) | 30.3% | 21.5% | 48.8% | 26.8% | 59.2% | 28.8% | 36.6% | 58.5% | 22.5% | 39.5% | 16.3% | 23.4% |
| O=C(Nc1cccc(Cl)c1)c1cc(Cl)ccc1O | 12% | 15.5% | -26.8% (active) | 15.9 | 15.7% | -4.48% (active) | -54.4% (active) | 0.352% (active) | -32.5% (active) | 10.1% | -17.7% (active) | 7.96% (active) | -0.418% (active) | 7.54% (active) | 13.4% | -0.748% (active) | -7.81% (active) | 12.9% | 4.18% (active) |
| CCCCOc1ccc(/C=N/Nc2cc(C)nc3ccc(Cl)cc23)cc1 | -80.3% (active) | -49.8% (active) | 17% | 20.7 | -82.1% (active) | 20.6% | 71.8% | 77.8% | -94.7% (active) | -89.5% (active) | 67.6% | 60% | -81.6% (active) | -96.1% (active) | 36.8% | -95.5% (active) | 35.1% | -5.7% (active) | -36.9% (active) |
| O=C1CCCN1c1cccc2cccnc12 | 101% | 103% | 83.1% | 91 | 96.4% | 107% | 99.1% | 104% | 95.6% | 113% | 104% | 91.5% | 102% | 81.2% | 88.5% | 102% | 91.9% | 107% | 102% |
| CC(=O)O[C@]1(C(C)=O)CC[C@H]2[C@@H]3C=C(Cl)C4=CC(=O)CC[C@]4(C)[C@H]3CC[C@@]21C | 102% | 101% | 117% | 98 | 106% | 96.1% | 109% | 90.6% | 115% | 119% | 98.6% | 107% | 97.7% | 93.8% | 113% | 108% | 94.6% | 95.3% | 84.9% |
| C=C1C(=O)O[C@H]2[C@H]1CC/C(CNC(=O)/C=C/c1ccccc1F)=C\CC[C@@]1(C)O[C@@H]21 | -63.4% (active) | -17.2% (active) | 94.1% | 56.4 | 52.5% | 37.3% | 66.1% | -5.46% (active) | -25% (active) | -33.9% (active) | 54.7% | -18.9% (active) | 8.82% (active) | -95.9% (active) | -29% (active) | -65.6% (active) | -84.4% (active) | -0.259% (active) | -12% (active) |
| COc1ccccc1Nc1cc(O)c2c(=O)cc(-c3ccccc3)oc2c1 | 29.3% | 17% | -4.79% (active) | 43.9 | 22.1% | 54.5% | 24.6% | 35.8% | 39.9% | 56.5% | 13.7% | 57.4% | 36.6% | 46.6% | 66.3% | 50.8% | 41.3% | 7.29% (active) | 25.9% |
| O=CNc1cc(Cl)cc(Cl)c1 | 103% | 101% | 104% | 99.7 | 102% | 96.1% | 102% | 96.1% | 108% | 103% | 100% | 96.7% | 95.9% | 90.1% | 101% | 101% | 92.3% | 101% | 97.5% |
| COc1ccccc1/C=N/NC1=NC2C(N1)N(C)C(=O)N2C (centres undefined) | 104% | 111% | 83.4% | 104 | 99.2% | 95.4% | 100% | 100% | 99.5% | 103% | 104% | 99.8% | 100% | 86.2% | 125% | 102% | 91.7% | – | 102% |
| O=C(N=Nc1c(O)[nH]c2ccc(F)cc12)c1cc2ccccc2[nH]1 | 96% | 109% | 99.6% | 97.7 | 94.7% | 103% | 99.7% | 96.1% | 97.3% | 110% | 91% | 89% | 91.2% | 76.2% | 106% | 100% | 80.7% | 99.5% | 99.2% |
| COc1ccc(/C=C/C(=O)c2ccc(OC)c(OC)c2)cc1O | 56.5% | 63.8% | 86.1% | 82.1 | 25.4% | 82.4% | 77.2% | 87.1% | 65.5% | 101% | 99.9% | 87.4% | 73.8% | 63.9% | 83.8% | 86% | 62.9% | – | 67.2% |
| O=C1CCC(NC(=S)Nc2ccccc2)N1 (centres undefined) | 113% | 98.3% | 113% | 100 | 104% | 102% | 106% | 99.9% | 97.5% | 108% | 103% | 117% | 97.4% | 95.3% | 101% | 109% | 106% | 97.2% | 106% |
| Brc1ccc(C2CC(c3cccc(Nc4ccncc4)c3)=NN2c2ccccc2)cc1 (centres undefined) | 13.5% | 4.59% (active) | 79.6% | 94.3 | 32.1% | 52.4% | 82.2% | 98.6% | 53.4% | 73.3% | 102% | 95.7% | 81.2% | 74.6% | 94.4% | 91.3% | 81.1% | 63.2% | 47.3% |
| [O-][n+]1ccccc1CCN(O)CCc1cccc[n+]1[O-] | 99.3% | 98.5% | 85.4% | 102 | 105% | 91.8% | 95.3% | 99% | 97.9% | 116% | 92.9% | 99.4% | 105% | 75.5% | 104% | 95.8% | 94.7% | – | 98% |
| COc1cc(-c2cc(=O)oc3cc(O)ccc23)cc(OC)c1OC | 91.3% | 95.1% | 74.5% | 95.3 | 96.7% | 71.9% | 91.4% | 88.1% | 97.1% | 99.3% | 101% | 89.8% | 79% | 72.2% | 110% | 89.3% | 74% | – | 92.9% |
